Most compounds without a hit are left out; they make up all but 4.7% or so of the library.
DRV1 agonist – activates human resolvin D1 receptor GPR32; activation, % at 76.9 µM; 48,000 tested, 2.5% active; O75388; CHO-K1 GPR32 beta-arrestin PathHunter luminescence, 90 min; zero percent set by DMSO-only wells;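 active means activation of at least 60% and not above a set upper limit, about 1 call in 100 departs from these limits; inconclusive means activation of 40% to 60%, or above that upper limit; inactive means activation under 40%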; further: 0% is about no effect
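Agonism was scored as beta-arrestin recruitment to ProLink-fused GPR32 in stably transfected CHO-K1 cells, giving a chemiluminescent beta-Gal signal; compounds were incubated 90 min at 37 °C.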
GALC G270D act – enhancers of human galactocerebrosidase G270D mutant activity in cells; AID 1159614; Potency, µM (series often up to 57.5 µM), most hits filed as activators; 45,000 tested, 0.1% active; 145M-Twi-hGALC-G270D cells (Twitcher mouse brain line with human GALC G270D), HMU-beta-Gal fluorescence, 48 h; further: potency means the concentration at half of the fitted maximal effect; 0% is about no effect; nearly all actives have a fitted effect of over 65% in size
Target sequence (P54803 whole entry G286D): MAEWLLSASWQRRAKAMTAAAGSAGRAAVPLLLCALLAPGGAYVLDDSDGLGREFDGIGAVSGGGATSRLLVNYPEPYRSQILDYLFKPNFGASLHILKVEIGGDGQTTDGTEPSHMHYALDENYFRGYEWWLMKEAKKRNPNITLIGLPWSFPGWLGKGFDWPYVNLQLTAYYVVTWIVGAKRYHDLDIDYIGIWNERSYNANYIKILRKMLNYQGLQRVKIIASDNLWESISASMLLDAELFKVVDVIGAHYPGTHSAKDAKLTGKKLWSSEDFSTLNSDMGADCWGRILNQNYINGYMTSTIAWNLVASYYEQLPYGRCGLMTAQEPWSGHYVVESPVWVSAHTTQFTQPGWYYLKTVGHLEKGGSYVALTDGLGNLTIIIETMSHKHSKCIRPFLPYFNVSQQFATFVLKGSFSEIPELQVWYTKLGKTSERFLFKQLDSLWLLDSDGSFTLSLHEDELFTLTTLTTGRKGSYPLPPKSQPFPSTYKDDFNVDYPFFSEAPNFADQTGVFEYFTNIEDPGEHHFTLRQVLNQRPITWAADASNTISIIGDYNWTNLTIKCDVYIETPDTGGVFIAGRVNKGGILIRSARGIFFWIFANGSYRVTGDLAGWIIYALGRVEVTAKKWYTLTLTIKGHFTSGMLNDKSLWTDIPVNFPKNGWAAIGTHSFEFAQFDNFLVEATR
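Brain-derived Twitcher mouse 145M-Twi cells stably expressing human GALC-G270D or wild-type GALC, treated live, then residual GALC activity read by fluorescence of HMU-b-Gal substrate (0.1 mM final) in citrate-phosphate buffer pH 5.2 with sodium taurocholate. Signal increase indicates enhancement.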
FH mod – Identification of activators of human fumarate hydratase by quantitative high-throughput screening | Fumarate hydratase, mitochondrial (Homo sapiens), P07954 | FH coupled MDH/diaphorase resazurin fluorescence, 15 min | Potency, µM (titrated, usually from 79.9 µM), for inactives: at the top dose activity change, negative = inhibition, usual class: inhibitors | 54,000 tested, 0.22% active | AID 1347055, 2019; further: potency means the concentration at half of the fitted maximal effect; on the % scale 0 is the no-effect control and ±100 the full control effect; the screen sought activators but most active calls are inhibition curves; nearly all actives have a fitted effect of over 45% in size
NTMT1 inh – blocks human N-terminal methyltransferase 1 activity; Q9BV86; NTMT1 MTase-Glo SAH luminescence, purified enzyme; Potency, µM (top dose mostly 114 µM), for the others: top-dose activity change, negative = inhibition, most hits filed as inhibitors; 59,000 tested, 2.5% active; AID 1645870;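 further: potency means the concentration at half of the fitted maximal effect; plate controls were DMSO vehicle for no effect and no enzyme for full effect; nearly all actives have a fitted effect of over 65% in size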
HTT-AS act – activators of huntingtin-antisense promoter activity | HEK293 HTT-AS promoter firefly luciferase reporter, 24 h; response scale: percent change from vehicle, -100% = no light | Potency, µM (doses to about 57.5 µM), without a hit: at the top dose activity change, positive = activation, actives largely listed as activators | 48,000 tested, 0.24% active; further: potency means the concentration at half of the fitted maximal effect; nearly all actives have a fitted effect of over 55% in size
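HEK293 luciferase promoter-reporter cells (2,500/well) plated 24 h, then compounds added at up to 57.5 uM final for 24 h at 37 °C. Firefly luminescence by Dual-Glo, normalized to vehicle (0%) and zero RLU (-100%).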
HTT prom inh – inhibits huntingtin promoter activity; HEK293 HTT promoter firefly luciferase reporter, 24 h; Potency, µM (highest dose often 57.5 µM), without a hit: at the highest dose activity change, negative = inhibition, hits mostly inhibitors; 48,000 tested, 0.93% active; AID 1508623; further: potency means the concentration at half of the fitted maximal effect; nearly all actives have a fitted effect of over 50% in size
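HEK293 luciferase promoter-reporter cells (2,500/well) plated 24 h, then compounds added at up to 57.5 uM final for 24 h at 37 °C. Firefly luminescence by Dual-Glo, normalized to vehicle (0%) and zero RLU (-100%).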
The depositor's hits bear a star; i = inactive; ? = inconclusive; · = not tested or not shown; [ ] = remark or other dose. Unless noted, the call rests on the fitted dose curve; in most records, active means well fitted curve in the direction sought with a large enough effect; inconclusive means small, poorly fitted or top-dose-only effect, or another doubt; inactive means no such curve, though single readings can be large; an effect the other way counts as inactive or inconclusive.

SMILES | DRV1 agonist | GALC G270D act | FH mod | NTMT1 inh | HTT-AS act | HTT prom inh
NS(=O)(=O)c1ccc(Cc2c(-c3cccc(-c4ccccc4)c3)nn(-c3nc(C(=O)O)cs3)c2CC2CC2)cc1 | · | · | · | 45µM* | · | ·
CC(C)CC(=O)OCc1cc(=O)n2nc(C3CCCCC3)sc2n1 | 71* | i | 4% | 5% | 17% | -5%
Cc1cccc(C(=O)Nc2ccc3oc(-c4ccncc4)nc3c2)c1 | 72* | i | 0% | ? | -19% | ?
O=C(Nc1ccc(C(F)(F)F)cc1)C1CCC(CNS(=O)(=O)c2cccc3nsnc23)CC1 (stereo not given) | 114* | i | -7% | 0% | -19% | -41%
Nc1nc(OC(c2ccc(-c3cccc(F)c3)cc2)C(F)(F)F)cc(-c2ccc(C[C@@H](N)C(=O)O)cc2)n1 (stereo not given in full) | · | · | · | 5% | · | ·
CC(C)c1ccccc1-c1nccc(NCc2ccc(-c3ccnc(C(F)(F)F)c3)cc2)n1 | · | · | · | 10% | · | ·
O=C(c1ccc(CSc2nc3ccncc3n2Cc2ccccc2F)cc1)N1CCCCCC1 | -3 | i | -2% | 2% | -13% | -30%
C[C@@H](O[C@H]1OCCN(Cc2n[nH]nc2CN(C)C)[C@H]1c1ccc(F)cc1)c1cc(C(F)(F)F)cc(C(F)(F)F)c1 | · | · | 1% | 3%[57.5 µM] | · | ·
COc1ccc(C(=O)/C=C/c2cn(CC(O)CN(CC(C)C)CC(C)C)c3ccccc23)cc1 (stereo not given) | -3 | 22µM* | -18% | 14% | -32% | ?
O=C(OCC#CCSc1nnc(-c2ccc3ccccc3c2)o1)c1ccc(OC(F)(F)F)cc1 | · | · | · | 3% | · | ·
COC(=O)c1c(-c2ccccc2)no[n+]1[O-] | · | · | · | -4% | · | ·
CCN(CC)c1ncnc2c1cnn2-c1cc(Cl)ccc1C | 72* | i | -2% | 1% | 6% | -16%
C[C@H](Cc1ccc(O)c(O)c1)[C@@H](C)Cc1ccc(O)c(O)c1 | 30 | · | ? | 7.9µM* | -49% | ?
OCCn1cc(-c2ccc3c(c2)CC/C3=N\O)c(-c2ccncc2)n1 | · | · | 5% | -10% | · | ·
O=C(Cn1c(=O)oc2cc(S(=O)(=O)NCc3ccccc3)ccc21)Nc1ccc(F)c(Cl)c1 | 21 | i | -2% | 11% | -28% | ?
Cc1ccc(Cn2c(SCc3ccc(C(=O)N4CCCCC4)cc3)nc3ccncc32)cc1 | 8 | i | 0% | -2% | -60% | 13µM*
CCC1CCc2nc3sc(C(=O)Nc4ccc(C)cc4C)c(N)c3cc2C1 (stereo not given) | 69* | i | -2% | -3% | -10% | -10%
Cc1ccc(C(=O)Nc2cccc(O)c2)cc1S(=O)(=O)N1CCCCCC1 | 82* | i | -26% | ? | -6% | -20%
CCCCC1CCN(CCCC(=O)c2ccccc2C)CC1 | · | · | 4% | 18%[57.5 µM] | · | ·
COc1cc(C2CC(=O)N(Cc3ccc(F)cc3)c3ccccc3S2)cc(OC)c1OC (stereo not given) | 17 | i | -21% | -29% | -62% | 14µM*
O=C(Nc1ccccc1C(F)(F)F)C1CCN(c2nnc(-n3cccc3)s2)CC1 | -7 | i | -18% | -9% | -7% | -19%
OC/C=C/c1ccc(O[C@@H]2O[C@H](CO)[C@@H](O)[C@H](O)[C@H]2O)cc1 | · | · | 0%[53.3 µM] | -7%[29.8 µM] | · | ·
O=C1CCCC2=C1C(c1[nH]ncc1Cl)N=C(Nc1nc3cc(Cl)ccc3o1)N2 (stereo not given) | · | · | · | -3%[57.5 µM] | · | ·
CCOCOC[C@H](C[C@H](C)C(=O)NO)NC(=O)c1ccc(Oc2ccccc2)cc1 | · | · | · | 4% | · | ·
CCc1ccc(C2=C(C)C(N3CCC(C(=O)Nc4cccc(OC)c4)CC3)=NS2(=O)=O)cc1 | -13 | i | 2% | 4% | -23% | -32%

Screening data (PubChem)
